Some test systems named below: HCT-15 colon; HT29 colon; SNB-75 CNS; SNB-19 CNS; U251 CNS; PC-3 prostate; SK-MEL-5 melanoma; UACC-62 melanoma; LOX IMVI melanoma; SK-MEL-28 melanoma; SK-MEL-2 melanoma; EKVX NSCLC; SN12C renal; UO-31 renal; TK-10 renal; ACHN renal; A498 renal; CCRF-CEM leukemia; MOLT-4 leukemia; CAKI-1 renal.
Holding throughout (assay): NCI-60 one-dose screen, 48 h (100 = growth as untreated, 0 = no growth, -100 = all killed)
Holding throughout (conditions): 10 µM unless noted

The structures appear in SMILES notation. The panel holds about 83,000 compounds, 20% with a hit somewhere; the sample as a whole holds those more often.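 Assay: single dose, 48 h. Readout: percent growth (0 = no net growth; negative = cell death). Active: <10.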 A number with no mark means an inactive call. Calls of active or inactive are those of the source.

For the compound `CC(=O)[C@@H]1CC[C@]2(C(=O)n3ccnc3)CC[C@]3(C)[C@H](CC[C@@H]4[C@@]5(C)Cc6c([nH]c7ccccc67)C(C)(C)[C@@H]5CC[C@]43C)[C@@H]12`, the growth is 87.7% with HCT-15 colon; 81.2% in the assay with HT29 colon; 101% with SNB-75 CNS; 88.4% in the assay on SNB-19 CNS; 87.7% in the assay on U251 CNS; 63.7% in the assay with PC-3 prostate. Besides, the growth in the assay on SK-MEL-5 melanoma was 94.3%; in the assay on UACC-62 melanoma, 94.1%; in the assay on LOX IMVI melanoma, 87.2%; with SK-MEL-28 melanoma it was 96%; in the assay with SK-MEL-2 melanoma, 91.2%; in the assay on EKVX NSCLC, 75.2%. Besides, the growth with SN12C renal was 94.2%; in the assay with UO-31 renal it was 63.6%; with TK-10 renal it was 102%; with ACHN renal, 83.5%; with A498 renal, 99%; with CCRF-CEM leukemia it was 99.5%. Further, the growth in the assay with MOLT-4 leukemia is 74.1%.
Turning to `Cc1c(C(=O)NO)sc2ncnc(Nc3ccc(NC(=S)Nc4ccccc4)cc3)c12`, the growth in the assay on HCT-15 colon was 95.4%; with HT29 colon it was 103%; with SNB-75 CNS, 87.9%; in the assay with SNB-19 CNS, 96.5%; with U251 CNS, 104%; in the assay on PC-3 prostate, 106%. The growth in the assay on SK-MEL-5 melanoma is 101%; in the assay on UACC-62 melanoma, 95%; in the assay on LOX IMVI melanoma it was 93.8%; with SK-MEL-28 melanoma, 105%; in the assay on SK-MEL-2 melanoma it was 104%; with EKVX NSCLC, 93.6%. Also, the growth is 101% in the assay with SN12C renal; 85.1% in the assay on UO-31 renal; 106% with TK-10 renal; 105% with ACHN renal; 96.6% in the assay on CAKI-1 renal; 111% with MOLT-4 leukemia.
In the case of `COc1cc(CCNc2nc3cc(N)cc(N)c3nc2-c2ccccc2)cc(OC)c1`, the growth in the assay with HCT-15 colon was 69.7%; in the assay with HT29 colon, 5.3% (active); in the assay on SNB-75 CNS, 39.9%; with SNB-19 CNS it was 12.9%; with U251 CNS it was -80.3% (active); in the assay with PC-3 prostate it was 4.03% (active). Moreover, the growth in the assay with SK-MEL-5 melanoma was -91.7% (active); in the assay on UACC-62 melanoma it was -22.3% (active); with LOX IMVI melanoma it was -79.7% (active); in the assay with SK-MEL-28 melanoma, -12.2% (active); with SK-MEL-2 melanoma it was -3.81% (active); in the assay with EKVX NSCLC, 57.6%. The growth with SN12C renal was -77.7% (active); in the assay with UO-31 renal it was 39%; in the assay with TK-10 renal it was 104%; in the assay on ACHN renal, 52.3%; in the assay on CAKI-1 renal, 184%; with MOLT-4 leukemia, -66.5% (active).
Regarding `Fc1cc(C2=NNC(c3ccc[nH]3)C2)ccc1-n1ccc(C(F)(F)F)n1` (stereo unspecified), the growth in the assay with HCT-15 colon is 94.1%; in the assay on HT29 colon, 92.9%; in the assay with SNB-75 CNS it was 87.7%; in the assay on SNB-19 CNS, 91.2%; with U251 CNS, 77.6%; in the assay on PC-3 prostate, 72.3%. Besides, the growth in the assay with SK-MEL-5 melanoma is 98%; with UACC-62 melanoma, 81.3%; with LOX IMVI melanoma, 94.2%; in the assay on SK-MEL-28 melanoma it was 104%; in the assay on SK-MEL-2 melanoma, 102%; with EKVX NSCLC, 84.7%. Moreover, the growth with SN12C renal is 85.6%; in the assay with UO-31 renal, 52.1%; with TK-10 renal, 117%; in the assay on ACHN renal, 91%; in the assay with CAKI-1 renal it was 66.5%; with MOLT-4 leukemia, 77.5%.
`C=C(C)[C@@H]1CC[C@]2(C(=O)N3CCN(C)CC3)CC[C@]3(C)[C@H](CC[C@@H]4[C@@]5(C)CCC(=O)C(C)(C)[C@@H]5CC[C@]43C)[C@@H]12`: the growth with HCT-15 colon is 61.7%; in the assay on HT29 colon it was 39.2%; with SNB-75 CNS, 85.2%; in the assay with SNB-19 CNS, 81.5%; in the assay on U251 CNS, 69.7%; in the assay on PC-3 prostate it was 54.7%. Further, the growth in the assay with SK-MEL-5 melanoma is 92.1%; with UACC-62 melanoma, 99.5%; in the assay on LOX IMVI melanoma, 92.5%; with SK-MEL-28 melanoma, 92.7%; with SK-MEL-2 melanoma it was 92.1%; in the assay with EKVX NSCLC, 96.3%. Also, the growth with SN12C renal is 75.7%; in the assay with UO-31 renal, 66.7%; in the assay on TK-10 renal, 102%; in the assay with ACHN renal, 77.4%; in the assay with CAKI-1 renal, 93.5%; in the assay on MOLT-4 leukemia, 51.6%.
`CCCCN(CCCC)CCc1c(C)cc(C)c(CCN(CCCC)CCCC)c1O`: the growth in the assay with HCT-15 colon was 36.7%; in the assay on HT29 colon it was 11.9%; with SNB-75 CNS, 82.8%; in the assay on SNB-19 CNS, 22.8%; in the assay with U251 CNS, 24.6%; in the assay with PC-3 prostate it was 14.1%. The growth in the assay on SK-MEL-5 melanoma was 0.474% (active); in the assay with UACC-62 melanoma, 3.34% (active); with LOX IMVI melanoma, 28.2%; with SK-MEL-28 melanoma, 23.2%; with SK-MEL-2 melanoma, 1.41% (active); in the assay with EKVX NSCLC, 14.4%. The growth with SN12C renal was 22.9%; in the assay with UO-31 renal, 28.4%; in the assay on TK-10 renal it was 37.4%; in the assay on ACHN renal, 29.3%; in the assay on CAKI-1 renal, 39.7%; in the assay on MOLT-4 leukemia it was 16.2%.
As to `CC(=O)c1cc2c(N)c(C(=O)Nc3cncc4ccccc34)sc2nc1C`, the growth in the assay with HCT-15 colon was 95.4%; in the assay with HT29 colon it was 107%; in the assay with SNB-75 CNS, 91.5%; with SNB-19 CNS it was 98.5%; in the assay on U251 CNS it was 106%; with PC-3 prostate it was 93.8%. Further, the growth with SK-MEL-5 melanoma is 98.5%; in the assay with UACC-62 melanoma, 76.1%; in the assay on LOX IMVI melanoma, 98.9%; in the assay on SK-MEL-28 melanoma, 102%; in the assay with SK-MEL-2 melanoma it was 91.2%; in the assay on EKVX NSCLC, 100%. Further, the growth in the assay with SN12C renal is 95.3%; in the assay on UO-31 renal, 80.1%; with TK-10 renal it was 119%; with ACHN renal, 97.1%; with CAKI-1 renal, 83.8%; in the assay on MOLT-4 leukemia it was 90.3%.
Turning to `C=CCn1c(SCC(=O)Nc2ccc(C(=O)/C=C/c3cc(OC)c(OC)c(OC)c3)cc2)nnc1-c1cc(OC)c(OC)c(OC)c1`, the growth was 0.237% (active) in the assay with HCT-15 colon; -34.8% (active) in the assay with HT29 colon; 37.2% in the assay with SNB-75 CNS; 40.6% in the assay on SNB-19 CNS; 2.63% (active) in the assay on U251 CNS; 49.9% in the assay with PC-3 prostate. Also, the growth in the assay on SK-MEL-5 melanoma was 31.7%; in the assay on UACC-62 melanoma, 33.7%; with LOX IMVI melanoma, 5.43% (active); in the assay on SK-MEL-28 melanoma it was 66.9%; in the assay on SK-MEL-2 melanoma, 80.9%; in the assay with EKVX NSCLC, 51.8%. Further, the growth in the assay with SN12C renal was 33.8%; in the assay on UO-31 renal, 42%; in the assay on TK-10 renal, 87.3%; in the assay with ACHN renal, 37.8%; in the assay with A498 renal, 55.8%; with CCRF-CEM leukemia it was 1.85% (active). Besides, the growth in the assay on MOLT-4 leukemia is 12.3%.
